Data on 40 compounds can be found in PubChem BioAssay (EPA / NIEHS).

Activity calls are given as the source filed them. The calls were made as follows: active = hit-call score of the fitted dose curve at least 0.9, where 1 is the maximum; inactive = score below 0.9.

Read-out in the experiment: Transforming Growth Factor (TGFB1), TGFB1 (gene 7040)
The experiment can be described thus: LTEA_HepaRG_TGFB1: Life Technologies and Expression Analysis (LTEA) Assay for Transforming Growth Factor (TGFB1) Transporter using HepaRG (AID 2283533). The following applies: mRNA level, 48 h; actives raise or lower the signal. As for the experimental part:
LTEA_HepaRG is a cell based, multiplexed-readout assay that uses HepaRG, a human liver cell line, with measurements taken at 48 hours after chemical dosing on a 96-well plate.LTEA_HepaRG_TGFB1 is one of 102 assay component(s) measured in the LTEA HepaRG cell culture assay. It is a marker of Cell proliferation, survival, death.Data from the assay component LTEA_HepaRG_TGFB1 was analyzed into 1 endpoint. This assay endpoint, LTEA_HepaRG_TGFB1, was analyzed with bidirectional fitting relative to DMSO as the negative control and baseline of activity. Using a type of inducible reporter, measures of mRNA induction for gain or loss-of-signal activity can be used to understand regulation of transcription factor activity. To generalize the intended target to other relatable targets, this assay endpoint is annotated to the growth factor intended target family, where the subfamily is transforming growth factor beta.
A total of 1060 chemcials from the ToxCast library were tested in eight-point concentration-response experiments. Cell culture and cytotoxicity assays were conducted at Thermo Fisher Scientific's Custom Services facility (Madison, WI). A single lot of human HepaRG cells (Thermo Fisher Scientific, Frederick, MD) was used for the cell culture experiments. 96-well format collagen type I coated plates of human HepaRG cells were prepared using established methods. Briefly, cryopreserved HepaRG cells were thawed, plated at a density of approximately 100,000 cells/well in HepaRG Thaw, Plate, and General Purpose media (HPRG770, Thermo Fisher Scientific), and incubated for 48 hours. 0.5% DMSO was selected as vehicle control to balance the requisite need of DMSO in HepaRG cultures to maintain differentiation (for example, baseline metabolism, proportions of hepatocytes vs. cholangiocytes), while enabling further hepatic receptor pathway activation (for example, PXR and CAR) in response to chemical exposure. 48 hours after plating, the culture medium was replaced with HepaRG Serum-Free Incudtion Media. Cells were exposed to each test chemical in duplicate and maintained in CO2 incubators for another 48 hours. Chemical plates were thawed to room temperature and 200x concentrations of treatment groups were prepared. 8-point conentration-reponse curves were made with the highest exposure at 100 uM, followed by half-log dilutions, all in 0.5% DMSO. Each test plate contained variouse controls, induction positive controls (1mM phenobarbital), cytotoxicity positive controls ([…] aflatoxin B1), vehicle controls (0.5% DMSO), and total lysis controls (0.5% DMSO). Cell morphology images were taken using an Essen IncuCyte FLR automated microscope, with six 96-well plates imaged in about 24 minutes. Images were captured and exported and JPEG files. Spent culture media was transfered to black-well plates for the LDH assay, and remaining media was sorted at -80 C for later use. Cells were treated with RLT buffer and frozen until shipped for gene expression analysis. Total RNA was isolated from the cell suspension in 75 uL of Buffer RLT (Qiagen, Germantown, MD 20874) by Quintiles/Expression Analysis (Durham, NC) using a custom isolation procedure. Total RNA from each plate well was transferred to a preamplification plate. Fluidigm's 96.96 Dynamic ArrayTM (Fluidigm, Amsterdam, the Netherlands) technology was used for gene expression analyses by quantitative reverse transcription polymerase chain reaction (qRT-PCR, performed by Quintiles/Expression Analysis, Durham, NC)89. Standard TaqManTM Assays (Applied Biosystems/ThermoFisher Scientific, Foster City, CA) were used to assess the expression of 93 genes selected based on their selectivity and sensitivity to important hepatic receptors known to be modulated by environmental chemicals; importance in human hepatocyte functionality; and hepatotoxicity. […]
`CCC(C)(C)c1ccc(O)cc1`: the compound was called inactive.
In general, AC50 refers to the concentration giving half of the maximal activity seen. In the case of `ClC1=C(Cl)C2(Cl)C3C(Cl)C(Cl)CC3C1(Cl)C2(Cl)Cl` (stereo not given), the AC50 is 77 µM (active).
`CC(Cc1ccc(OCC(=O)O)cc1)NCC(O)c1csc(C(F)(F)F)n1` (stereo not given): the compound was classed as inactive.
In the case of `O=C(O)C1C(C(=O)O)C2(Cl)C(Cl)=C(Cl)C1(Cl)C2(Cl)Cl` (stereo not given), the compound was called inactive.
On to `CC(Cl)(Cl)C(=O)O`, for which the compound was classed as inactive.
Still for that read-out and setting: for `Cc1ccc([N+](=O)[O-])cc1C` the value was “inactive”.
As to `CCOP(=S)(Oc1ccc([N+](=O)[O-])cc1)c1ccccc1` (stereo not given), the compound was called inactive.
`CCNc1nc(Cl)nc(NC(C)(C)C)n1`: the compound was classed as inactive.
Consider `CCOS(=O)(=O)OCC`, for which the compound was classed as inactive.
Take `CN(C)C(=O)Cl`: the compound was called inactive.
As to `CCC1(c2ccccc2)C(=O)N=C(O)NC1=O` (stereo not given), the outcome was inactive.
In the case of `Cc1cccc(N)c1`, the call was inactive.
Take `Nc1ccc(Cl)cc1`: the compound was classed as inactive.
On the same count and under the same terms, next, `O=P1(N(CCCl)CCCl)NCCCO1` (stereo not given): “inactive”.
Turning to `O=P(Oc1ccccc1)(Oc1ccccc1)Oc1ccccc1`, the AC50 is 77.5 µM (active).
Turning to `CC(C)(C)OOC(C)(C)C`, the compound was classed as inactive.
Still for that read-out and setting: next, `[N-]=[N+]=[N-]`: “inactive”; `OCC1CO1` (stereo not given): “inactive”; `CCCCc1ccccc1`: “inactive”.
On the same count and under the same terms, for `CCOc1ccc(C(C)(C)COCc2cccc(Oc3ccccc3)c2)cc1` the value was “inactive”; for `CCCCN(CCCC)SN(C)C(=O)Oc1cccc2c1OC(C)(C)C2`, “inactive”.
For `CCCCCCCc1ccc(O)cc1`, the result was inactive.
In the case of `O=C(O)C(Cl)Cl`, the compound was classed as inactive.
In the case of `ClC(Cl)(Cl)c1ccccc1`, the outcome was inactive.
Consider `CCOC(=O)c1ccccc1C(=O)OCC`, for which the compound was classed as inactive.
Consider `Cc1ccc(N)cc1N`, for which the compound was classed as inactive.
As to `O=[N+]([O-])c1ccc(Cl)c(Cl)c1`, the call was inactive.
Take `COCCOCCO`: the compound was called inactive.
Same read-out and setting: for `Cc1ccc(O)cc1C` the value was “inactive”; for `c1cc2c3c(cccc3c1)CC2`, “inactive”; for `CCN(CC)c1ccccc1`, “inactive”.
As for `c1nc[nH]n1`, the AC50 is 12.4 µM (active).
With `c1ccc(OP(Oc2ccccc2)Oc2ccccc2)cc1`, the outcome was inactive.
For `Nc1cc2c3c(c1)C(c1ccccc1)=N[C@@H](NC(=O)c1cccnc1)C(=O)N3CC2`, the result was inactive.
For `CC(C)(C)c1ccc(O)cc1`, the call was inactive.
On the same count and under the same terms, for `O=[N+]([O-])c1ccccc1` the value was “inactive”; for `CCOP(=S)(OCC)SCSCC`, “inactive”; for `Nc1ccc2ccccc2c1`, “inactive”.
`CCCN(CCC)c1c([N+](=O)[O-])cc(C(C)C)cc1[N+](=O)[O-]`: the outcome was inactive.
The same measure, in the same setting: for `CCCCN(CCCC)N=O` the value was “inactive”.
